Data: PubChem BioAssay
Active and inactive are the calls of the source. Unless noted, no rule for the calls is given here.

Columns and labels:
[1] = blood-stage malaria parasite viability loss – strain 3D7, DAPI fluorescence, 100 nL, primary screen (AID 1184);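 also: parasites grown inside human red blood cells in medium with human serum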; conditions: P. falciparum 3D7 growth, 3 d, higher = more signal
[2] = target: Homeobox protein Hox-A13 (Mus musculus) (UniProt Q62424); experiment: disruptors of Hoxa13 oligonucleotide interaction – biochemical, fluorescence polarization, labeled oligonucleotide, primary screen (AID 1185); conditions: Hoxa13:DNA binding, 15 min, higher = more signal, called active from +8 up or from −8 down
[3] = blockers of DNA damage checkpoint Chk1 activation – imaging, HeLa, hydroxyurea, phospho-Chk1 antibody, percent positive cells, primary screen (AID 1186); conditions: hydroxyurea-induced phospho-Chk1 immunofluorescence imaging, higher = more signal
[4] = blockers of DNA damage checkpoint Chk1 activation – imaging, HeLa, hydroxyurea, phospho-Chk1 nuclear intensity, primary screen (AID 1187); conditions: hydroxyurea-induced phospho-Chk1 immunofluorescence imaging, higher = more signal; also: test concentration not given here

Sequence of Homeobox protein Hox-A13 (Mus musculus) (Q62424 whole entry, looked up): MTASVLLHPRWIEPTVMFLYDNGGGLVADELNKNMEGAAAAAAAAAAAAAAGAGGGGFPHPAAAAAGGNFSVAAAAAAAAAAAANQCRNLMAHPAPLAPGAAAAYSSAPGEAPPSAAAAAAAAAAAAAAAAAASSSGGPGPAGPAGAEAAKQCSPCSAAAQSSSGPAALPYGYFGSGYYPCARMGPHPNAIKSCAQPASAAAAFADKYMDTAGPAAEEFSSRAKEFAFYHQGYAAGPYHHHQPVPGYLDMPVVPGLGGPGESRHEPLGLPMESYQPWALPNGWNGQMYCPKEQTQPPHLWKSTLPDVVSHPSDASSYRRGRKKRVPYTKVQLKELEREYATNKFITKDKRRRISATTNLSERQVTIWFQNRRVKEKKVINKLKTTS

| SMILES | z-score [1] | z-score [2] | z-score [3] | z-score [4] |
| --- | --- | --- | --- | --- |
| C=C(COC)/C(=C/C[C@H](OC(C)=O)c1cccc(OCCO)c1)c1cc(C(=O)OC)ccc1OC | -2.67 | -2.39 (inactive) | -0.283 (inactive) | -0.727 (inactive) |
| COc1ccc([Si](C)(C)[C@@H]2[C@@H](CC(=O)N3CCC[C@H]3CO)O[C@]3(C(=O)N(Cc4ccc(N5CCC5=O)cc4)c4ccccc43)[C@H]2C)cc1 | -0.0482 | -2.83 (inactive) | -0.245 (inactive) | 0.476 (inactive) |
| COCCOC(=O)N1C(=O)[C@@]2(c3cc(C#CCNC(N)=O)ccc31)[C@H](C(=O)NC[C@H](O)c1ccccc1)[C@H]1C(=O)O[C@H](c3ccccc3)[C@H](c3ccccc3)N1[C@@H]2c1ccc(O)cc1 | 0.418 | -2.4 (inactive) | -0.134 (inactive) | -0.595 (inactive) |
| O=C(NCC(F)(F)F)[C@@H]1c2ccccc2C(=O)N(C2Cc3ccccc3C2)[C@H]1c1ccc(CO)cc1 | 0.824 | -1.6 (inactive) | -0.606 (inactive) | -0.842 (inactive) |
| COc1ccc([Si](C)(C)[C@H]2[C@H](CCO)O[C@@]3(C(=O)N(Cc4ccc(N5C(=O)c6cccc7cccc5c67)cc4)c4ccccc43)[C@@H]2C)cc1 | -1.23 | -0.82 (inactive) | -1.48 (inactive) | -1.39 (inactive) |
| CO[C@H]1O[C@H](CO)[C@@H](OC(=O)CCc2ccccc2)[C@@H]2OC(=O)[C@H](Cc3ccccc3)C/C=C/C[C@@H](Cc3ccccc3)C(=O)O[C@@H]12 | -1.58 | -2.71 (inactive) | -0.527 (inactive) | -0.474 (inactive) |
| CCOC(=O)C[C@H]1[C@H](OC(=O)c2ccc(-c3ccccc3)cc2)[C@@H](NC(=O)c2ccccc2)c2cc(OCCCO)ccc2N1C(=O)c1ccccc1 | -1.21 | -0.959 (inactive) | -1.04 (inactive) | -0.361 (inactive) |
| C=CCC(OC(C)=O)[C@@H]1[C@@H](N(Cc2cccc3ccccc23)C(=O)c2cccc3ccccc23)c2cc(OCCCO)ccc2N1C(=O)Cc1ccc(OC)cc1 (stereo partly specified) | -2.48 | -1.57 (inactive) | -0.0578 (inactive) | 0.507 (inactive) |
| C=CCN1C(=O)[C@@]2(O[C@@H](CCn3cc(CCO)nn3)[C@H]([Si](C)(C)c3ccc(OC)cc3)[C@H]2C)c2cc(NC(=O)c3ccc(OC)cc3)ccc21 | -2.65 | -4.19 (inactive) | 1.09 (inactive) | 1.28 (inactive) |
| C[N+](C)(C)CCCC[C@@H]1NC(=O)[C@@H]2C[C@H](C(=O)NCCCCCNC(=O)CS)[C@H](c3ccc(O)cc3)N2C1=O | -0.34 | -1.22 (inactive) | -0.536 (inactive) | -0.272 (inactive) |
| NC(=O)N1C(=O)C2C(C1=O)C1C=C(c3ccc(CO)cc3)C2C(C2CC2)N1Cc1cc2c(cc1Br)OCO2 (stereo unspecified) | -2.14 | -3.21 (inactive) | -0.136 (inactive) | -0.279 (inactive) |
| COC(=O)C1=CC(c2ccc(CO)cc2)=CC(c2cccs2)N(C)C=C1C(=O)OC (stereo unspecified) | -1.75 | -6.41 (inactive) | -0.261 (inactive) | -0.22 (inactive) |
| C=CC[C@]1(C(=O)N(C)C)N=C(c2ccc(OCCCO)cc2)O[C@H]1c1ccccc1CN=[N+]=[N-] | -2.49 | -4.33 (inactive) | -0.0783 (inactive) | 0.347 (inactive) |
| CC(=O)OC(C/C=C\B1OC(C)(C)C(C)(C)O1)c1ccccc1 (stereo unspecified) | -1.41 | -1.28 (inactive) | -0.873 (inactive) | -1.16 (inactive) |
| CC(C)(C)OC(=O)CC[C@@]1(C(=O)NCc2ccccc2)N=C(c2ccc(OCCCO)cc2)O[C@@H]1c1ccccc1CN=[N+]=[N-] | -2.72 | -0.088 (inactive) | -0.763 (inactive) | -0.84 (inactive) |
| C=CCC(OC(C)=O)[C@@H]1[C@@H](N(Cc2cc3ccccc3o2)C(=O)c2ccc(-c3ccccc3)cc2)c2cc(OCCCO)ccc2N1C(=O)c1ccc(-c2ccccc2)cc1 (stereo partly specified) | -1.63 | -0.639 (inactive) | -0.604 (inactive) | -0.195 (inactive) |
| COCCOC(=O)N1C(=O)[C@@]2(c3cc(C#CC4(O)CCCCCC4)ccc31)[C@H](C(=O)NC[C@H](O)c1ccccc1)[C@H]1C(=O)O[C@H](c3ccccc3)[C@H](c3ccccc3)N1[C@@H]2c1ccccc1OCCO | -2.11 | -0.371 (inactive) | 0.462 (inactive) | 0.992 (inactive) |
| COCCOC(=O)N1C(=O)[C@@]2(c3cc(C#CC4(O)CCCCCC4)ccc31)[C@H](c1ccc(O)cc1)N1[C@H](c3ccccc3)[C@H](c3ccccc3)OC(=O)[C@H]1[C@@H]2C(N)=O | -0.5 | -2.38 (inactive) | 0.178 (inactive) | 0.0653 (inactive) |
| CC(C)C[C@@H]1NC(=O)[C@H]2C[C@@H](C(=O)NCCCC[N+](C)(C)C)[C@@H](c3cccc(OCCO)c3)N2C1=O | 1 | -2.24 (inactive) | 0.656 (inactive) | 0.824 (inactive) |
| C=CCC1(CC=C)C[C@H]2CO[C@H](c3ccc(OC)cc3)N2C1=O | -0.682 | -0.41 (inactive) | -0.063 (inactive) | 0.989 (inactive) |

| SMILES | z-score [1] | z-score [2] | z-score [3] | z-score [4] |
| --- | --- | --- | --- | --- |
| Cc1ccc(S[C@]2(C(=O)NCCN3CCOCC3)CC(=O)N(Cc3cc(C(F)(F)F)cc(C(F)(F)F)c3)[C@@H]2c2ccc(CO)cc2)cc1 | -0.578 | -1.78 (inactive) | -0.999 (inactive) | -2.03 (inactive) |
| CN(C)CCCC[C@@H]1NC(=O)[C@@H]2C[C@H](C(=O)NCCCCCNC(=O)CS)[C@H](c3cccc(OCCO)c3)N2C1=O | -1.46 | -1.12 (inactive) | 0.27 (inactive) | 0.302 (inactive) |
| C=CCN1C(=O)[C@@]2(O[C@@H](CCO)[C@H]([Si](C)(C)c3ccc(OC)cc3)[C@H]2C)c2cc(N(C=O)c3ccccc3)ccc21 | -2.56 | -3.62 (inactive) | -1.21 (inactive) | -0.407 (inactive) |
| COCCCNC(=O)[C@@]1(Cc2ccccc2)N=C(c2ccc(OCCCO)cc2)O[C@H]1c1ccccc1N=[N+]=[N-] | -2.43 | -3.11 (inactive) | -0.362 (inactive) | -0.373 (inactive) |
| CO[C@H]1O[C@H](CO)[C@@H](OC(=O)Nc2ccccc2)[C@H](OC(=O)Nc2ccccc2-c2ccccc2)[C@H]1OC(=O)Nc1ccccc1-c1ccccc1 | -1.81 | -3.12 (inactive) | -0.796 (inactive) | -0.793 (inactive) |
| COc1ccc(C#Cc2ccc3c(c2)[C@]2(C(=O)N3)[C@H](c3ccc(O)cc3)N3[C@H](c4ccccc4)[C@H](c4ccccc4)OC(=O)[C@H]3[C@@H]2C(N)=O)cc1 | -1.17 | -0.123 (inactive) | 0.186 (inactive) | 0.381 (inactive) |
| C=C(C(=O)CC[C@@H](OC(C)=O)c1ccccc1OCCO)C(C)C | -1.59 | -1.92 (inactive) | -0.345 (inactive) | -0.171 (inactive) |
| COC(=O)[C@@]1(CCC(=O)OC(C)(C)C)COC(c2ccc(OCCCO)cc2)=N1 | -0.478 | -2.57 (inactive) | -0.14 (inactive) | 0.264 (inactive) |
| O=C(NO)[C@]1(Cc2ccccc2)N=C(c2ccc(OCCCO)cc2)O[C@@H]1c1ccccc1 | -1.26 | -5.15 (inactive) | -0.593 (inactive) | -0.0319 (inactive) |
| COc1c(C)cc(-c2cc3c(c(CCc4ccccc4)n2)[Si](C(C)C)(C(C)C)OC3)cc1C | -0.633 | -0.207 (inactive) | -0.666 (inactive) | -0.461 (inactive) |
| C=CCNC(=O)[C@@H]1[C@H]2C(=O)O[C@H](c3ccccc3)[C@H](c3ccccc3)N2[C@H](c2ccc(O)cc2)[C@@]12C(=O)Nc1ccc(C#Cc3ccc(OC)cc3)cc12 | -0.107 | 0.296 (inactive) | -0.357 (inactive) | -0.426 (inactive) |
| O=C1c2ccccc2C(=O)c2cc([C@H]3Oc4ccccc4S(=O)(=O)N4CCC[C@@H]34)ccc21 | -1.27 | -3.19 (inactive) | -0.4 (inactive) | -0.252 (inactive) |
| CCCC[C@@H](O)C1=C(C)C[C@H]2C(=O)N(C)C(=O)[C@H]2[C@H]1CO | -1.46 | -3.63 (inactive) | -0.425 (inactive) | -0.185 (inactive) |
| CC(=O)NCCCC[C@@H]1NC(=O)[C@@H]2C[C@H](C(=O)O)[C@H](c3cccc(OCCO)c3)N2C1=O | -0.313 | 0.294 (inactive) | -0.0079 (inactive) | 0.165 (inactive) |
| CO[C@H]1O[C@H](CO)[C@@H](OC(=O)Nc2ccccc2)[C@H](OC(=O)Nc2ccc3c(c2)OCO3)[C@H]1OC(=O)Nc1ccc2c(c1)OCO2 | -2.2 | -7.83 (inactive) | -0.935 (inactive) | -0.967 (inactive) |
| CCOC(=O)C[C@H]1[C@H](OC(=O)c2cc3ccccc3oc2=O)[C@@H](NC(=O)c2ccccc2)c2cc(OCCCO)ccc2N1C(=O)Cc1ccc(OC)cc1 | -2.11 | -0.814 (inactive) | -0.35 (inactive) | -0.0607 (inactive) |
| C#CCOc1ccc(C[C@H]2C(=O)O[C@H](Cc3ccccc3)[C@H](/C=C/C3CC3)N2CC#C)cc1 | -1.13 | -0.167 (inactive) | -0.54 (inactive) | -0.582 (inactive) |
| COc1ccc(CCNC(=O)[C@@]2(Sc3ccc(C)cc3)CC(=O)N(Cc3ccccc3)[C@@H]2c2ccc(CO)cc2I)cc1 | -1.01 | -1.1 (inactive) | 0.0564 (inactive) | 0.672 (inactive) |
| C=CCNC(=O)[C@@H]1[C@H]2C(=O)O[C@H](c3ccccc3)[C@H](c3ccccc3)N2[C@H](c2ccc(O)cc2)[C@@]12C(=O)Nc1ccccc12 | -1.73 | -3.58 (inactive) | 0.21 (inactive) | 0.399 (inactive) |
